Assay outcomes: PubChem BioAssay, several laboratories
This is a sample that favours compounds with a hit; in the whole collection about 2.3% have one here.
Mcl1-Bid inh – disrupts binding of human Mcl-1 to Bid peptide | AID 1021 | 220,000 compounds, 0.97% hits | inhibition, % at 21.7 µM | TR-FRET Mcl-1/Bid-Dy647 peptide binding, 1536-well;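 active means compounds that cut the binding signal by more than half at the single screening dose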;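 further: His-tagged Mcl-1 with europium anti-His antibody binding Bid BH3 peptide; 0% = Mcl-1 plus peptide wells and 100% = peptide-only wells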
Target sequence (Q07820 whole entry, looked up): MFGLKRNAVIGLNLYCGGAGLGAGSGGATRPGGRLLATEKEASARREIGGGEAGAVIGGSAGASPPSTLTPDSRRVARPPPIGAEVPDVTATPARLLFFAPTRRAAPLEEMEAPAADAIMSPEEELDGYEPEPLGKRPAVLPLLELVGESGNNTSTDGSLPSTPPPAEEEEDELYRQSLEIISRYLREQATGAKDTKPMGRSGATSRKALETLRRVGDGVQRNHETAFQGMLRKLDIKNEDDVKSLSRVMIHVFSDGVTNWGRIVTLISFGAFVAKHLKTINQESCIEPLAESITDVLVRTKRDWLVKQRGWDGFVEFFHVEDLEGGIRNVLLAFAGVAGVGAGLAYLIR
GLD-1 TGE inh – GLD-1-TGE RNA interaction inhibition (C. elegans); Q17339; purified GLD-1 + fluorescein TGE RNA, fluorescence polarization; inhibition, % at 5.96 µM; 320,000 compounds, 0.44% hits;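 active means percent inhibition above a per-plate cutoff, the plate mean of test compounds plus 3 SD, cut at about 30% in these data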;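 further: 0% = DMSO wells with GLD-1 and probe and 100% = wells lacking GLD-1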
Mcl1-Noxa inh – Mcl-1/Noxa interaction inhibition. TR-FRET Mcl-1/Noxa peptide binding, 2 h. Q07820. 220,000 compounds, 1.5% hits. inhibition, % at 21.7 µM;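 active means compounds that cut the protein-peptide binding signal by more than 50% relative to plate controls in a single-dose test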;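 further: His-tagged Mcl-1 with rhodamine Noxa BH3 peptide and terbium anti-His antibody; 0% = Mcl-1 plus Noxa peptide wells and 100% = peptide-only wells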
Bcl-xL primary – Bcl-xL (human) inhibition; Q07817; AID 2129; GST-Bcl-xL / FITC-Bim BH3 peptide fluorescence polarization; inhibition, % at 10.9 µM; 320,000 compounds, 0.7% hits;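 active means inhibition above the mean of all tested compounds plus 3 SD, cutoff set per campaign, cut at about 30% in these data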;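 further: 0% = DMSO wells and 100% = unlabeled Bim-BH3 peptide competitor; inhibitors lower millipolarization by displacing the labeled peptide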
MCL1-BIM inh – inhibitors of human MCL1 binding to BIM-BH3 peptide; inhibition, % at 10.9 µM; GST-MCL1 / FITC-Bim-BH3 fluorescence polarization; Q07820; 320,000 compounds, 0.68% hits;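 active means inhibition above the mean inhibition of all tested compounds plus 3 SD, set per campaign, cut at about 40% in these data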;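 further: 0% = DMSO wells and 100% = unlabeled Bim-BH3 peptide control; higher means more loss of mP so more displacement of Bim peptide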
Mcl-1 Bim block – disrupts Bim peptide binding to human Mcl-1; Q07820; Bead-based flow cytometry, Bim peptide-Mcl-1 binding; inhibition, % at 10 µM; 190,000 compounds, 0.1% hits; AID 1009; in the data active means inhibition above about 40%;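 further: 0% = no compound tracer wells and 100% = peptide blocker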
BCLXL inh confirm – counter-screen for MCL1 inhibitors: confirmation of human Bcl-xL inhibitors. 1,700 compounds, 54% hits. inhibition, % at 10.9 µM. shares compounds with MCL1-BIM inh. GST-Bcl-xL / FITC-Bim BH3 peptide FP binding. AID 2166;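 active means inhibition above a cutoff equal to the mean inhibition of all tested compounds plus 3 SD, cut at about 30% in these data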;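 further: 0% = DMSO wells and 100% = unlabeled Bim BH3 control peptide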
MCL1 BIM confirm – confirmation of human MCL1 and BIM-BH3 interaction inhibitors; shares compounds with MCL1-BIM inh; GST-MCL1 / FITC-Bim-BH3 fluorescence polarization; inhibition, % at 10.9 µM; 1,700 compounds, 61% hits;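 active means inhibition above the average of all tested compounds plus 3 SD, cut at about 40% in these data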;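 further: 0% = DMSO wells and 100% = unlabeled Bim-BH3 control peptide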
GLD-1 TGE cf – GLD-1 TGE RNA interaction inhibition, confirmation | GLD-1/FL-TGE RNA fluorescence polarization, biochemical | AID 2459 | shares compounds with GLD-1 TGE inh | inhibition, % at 5.96 µM | 550 compounds, 10% hits;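 active means average inhibition across triplicates above the hit cutoff set in the primary screen, cut at about 32% in these data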;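 further: 0% = GLD-1 with RNA probe and DMSO and 100% = wells lacking GLD-1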
* marks the source's active call; other numbers are inactive results; x = not tested or not shown; + = active, no number.

SMILES	Mcl1-Bid inh	GLD-1 TGE inh	Mcl1-Noxa inh	Bcl-xL primary	MCL1-BIM inh	Mcl-1 Bim block	BCLXL inh confirm	MCL1 BIM confirm	GLD-1 TGE cf
S=P(NC1CCCCC1)(N1CC1)N1CC1	4	35*	7	50*	48*	x	x	x	1
CC(C)C[C@H]1C(=O)N2CCC[C@H]2[C@]2(O)O[C@](NC(=O)[C@@H]3C=C4c5cccc6[nH]cc(c56)C[C@H]4N(C)C3)(C(C)C)C(=O)N12	x	118*	x	149*	+	x	93*	114*	x
Cc1ccc(/C=C2\C(=O)NC(=S)N(c3ccc(F)cc3)C2=O)s1	-24	-8	29	15	21	0	x	x	x
CN1C(=O)C2C[C@@]3(Br)c4ccccc4N(OOSc4ccccc4)[C@H]3N2C(=O)[C@@H]1Cc1ccccc1 (stereo not given in full)	x	32*	x	1	-1	x	x	x	3
C[n+]1c2ccccc2nc2ccc(NCCO)cc21	x	34*	x	73*	82*	x	78*	84*	14
C[C@]12CC[C@H](O)C[C@H]1CC[C@@H]1[C@@H]2C[C@@H](O)[C@]2(C)[C@@H](C3=CC(=O)OC3)CC[C@]12O	x	13	x	-1	-1	x	x	x	x
CCCNC(=O)c1c(N)n(Cc2ccco2)c2nc3ccccc3nc12	17	17	38	29	31	2	x	x	x
CN1C[C@H](CNC(=O)OCc2ccccc2)C[C@@H]2c3cccc4c3c(cn4C)C[C@H]21	-18	53*	6	52*	67*	0	24	39	6
CCC(CO)NC(=O)C1C=C2c3cccc4[nH]cc(c34)CC2N(C)C1 (stereo not given)	-143	35*	17	47*	47*	x	96*	111*	9
C[CH2][Hg][S]c1ccccc1C(=O)O	x	8	x	15	15	x	x	x	x
CCCCCCCCn1sccc1=O	x	-6	x	10	17	x	x	x	x
CC(=NCCC1=CCCCC1)c1c(O)[nH]c(=O)[nH]c1=O	-20	37*	3	4	8	1	x	x	-3
COc1ccccc1-n1c(-c2ccccc2Cl)nc2ccccc2c1=O	x	-6	x	5	-1	x	x	x	x
C=CCN1CC[C@@]2(C)c3cc(O)ccc3CC1[C@@H]2C	18	3	11	8	5	x	x	x	x
COC(=O)C1=C(c2ccc(Cl)c(C(F)(F)F)c2)C[C@@H]2CC[C@H]1N2C(=O)NCCOc1ccccc1Cl	x	9	x	5	8	x	x	x	x
OCCNc1c2c(nc3ccccc13)CCCC2	-8	4	-11	3	0	1	x	x	x
CC[C@@H](CO)NC(=O)[C@@H]1C=C2c3cccc4c3c(cn4C)C[C@H]2N(C)C1	1	112*	19	143*	171*	2	29	42*	18
Cc1nc2ccccc2c(=O)n1-c1cccc(O)c1	-7	-4	-6	3	1	-1	x	x	x
CN(C)C1C(=O)C(C(N)=O)=C(O)C2(O)C(=O)C3=C(O)c4c(O)cccc4C(C)(O)C3C(O)C12 (stereo not given)	x	44*	x	51*	105*	x	33*	84*	0
CN1CC[C@@]2(C)c3cc(O)ccc3N(C)C2O1 (stereo not given in full)	x	39*	x	26	21	x	x	x	2
COc1ccc2c(c1O)-c1c(OC)c(OC)cc3c1[C@H](C2)N(C)CC3	x	-1	x	8	3	x	x	x	x
N#Cc1ccc(NC(=O)CN2CCCCCC2)cc1Cl	x	-3	x	7	3	x	x	x	x
CC(=O)c1ccc2c(c1)C1C(Cl)C(Sc3ccccc3[N+](=O)[O-])CC1C(C(=O)O)N2 (stereo not given)	42	8	110*	28	64*	-14	19	38	x
C=CCN1CC[C@]23c4c5ccc(O)c4OC2C(O)C=CC3[C@H]1C5 (stereo not given in full)	x	2	x	x	x	x	x	x	x
CN1CCN(c2cccc3c2C(=O)c2ccccc2C3=O)CC1	-8	x	47	x	x	-6	x	x	x
CC(C)(C)C(=O)O[C@H]1CC[C@@]2(C)C(=CC(=O)C3C2CC[C@]2(C)C(=O)[C@@H](F)CC32)C1 (stereo not given in full)	x	-1	x	x	x	x	x	x	x
CC1(O)CCN2C(=O)CCc3cccc1c32 (stereo not given)	x	58*	x	49*	66*	x	8	9	2
